Experimental data as given in PubChem BioAssay (NCI).
The panel holds about 83,000 compounds, 20% with a hit somewhere; the sample as a whole holds those more often.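 96-well plates, one dose, 48 hours. Percent growth reported; active if below 10.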 A number with no mark means an inactive call. Activity calls are given as the source filed them.

What was measured:
Assay in all cases: NCI-60 one-dose screen, 48 h (100 = growth as untreated, 0 = no growth, -100 = all killed)
[1] = tested on: NCI-H23 lung; conditions: 10 µM unless noted
[2] = tested on: NCI-H226 lung; conditions: 10 µM unless noted
[3] = tested on: NCI-H322M lung; conditions: 10 µM unless noted
[4] = tested on: HOP-62 NSCLC; conditions: 10 µM unless noted
[5] = tested on: NCI-H460 lung; conditions: 10 µM unless noted
[6] = tested on: HOP-92 NSCLC; conditions: 10 µM unless noted
[7] = tested on: NCI-H522 lung; conditions: 10 µM unless noted
[8] = tested on: A549/ATCC NSCLC; conditions: 10 µM unless noted
[9] = tested on: 786-0 renal; conditions: 10 µM unless noted
[10] = tested on: COLO 205 colon; conditions: 10 µM unless noted
[11] = tested on: DU-145 prostate; conditions: 10 µM unless noted
[12] = tested on: K-562 leukemia; conditions: 10 µM unless noted
[13] = tested on: MALME-3M melanoma; conditions: 10 µM unless noted
[14] = tested on: MDA-MB-231 breast; conditions: 10 µM unless noted
[15] = tested on: RXF 393 renal; conditions: 10 µM unless noted
[16] = tested on: SF-268 CNS; conditions: 10 µM unless noted
[17] = tested on: SF-295 CNS; conditions: 10 µM unless noted
[18] = tested on: SF-539 CNS; conditions: 10 µM unless noted
[19] = tested on: UACC-257 melanoma; conditions: 10 µM
[20] = tested on: M14 melanoma; conditions: 10 µM unless noted

| Structure (SMILES) | growth [1] | growth [2] | growth [3] | growth [4] | growth [5] | growth [6] | growth [7] | growth [8] | growth [9] | growth [10] | growth [11] | growth [12] | growth [13] | growth [14] | growth [15] | growth [16] | growth [17] | growth [18] | growth [19] | growth [20] |
| --- | --- | --- | --- | --- | --- | --- | --- | --- | --- | --- | --- | --- | --- | --- | --- | --- | --- | --- | --- | --- |
| Oc1ccc(Cl)cc1-c1cc(-c2ccc(Cl)cc2)n[nH]1 | 49.8% | 64.4% | 55.5% | 55.9% | 40.4% | 42.9% | 47.5% | 49.3% | 84.6% | 73.7% | 78.1% | 39.9% | 61.3% | 37.5% | 72.9% | 66.7% | 95.3% | 91.9% | 88.1% | 76.7% |
| COc1ccc(C2SCC(=O)N2NC(=O)c2ccc(NC(=O)c3ccccn3)cc2)cc1OC (stereo unspecified) | 102% | 94.3% | 95.2% | 88.1% | 113% | 116% | 81.8% | 91.7% | 97.2% | 109% | 105% | 95.9% | 105% | 102% | 103% | 96.5% | 101% | 98.8% | 92.2% | 102% |
| O=C(O)Cc1ccc2c(c1)Cc1cccnc1O2 | 98.9% | 91.7% | 109% | 106% | 105% | 112% | 95.7% | 96.1% | 98% | 111% | 107% | 114% | 98.5% | 111% | 91.2% | 103% | 108% | 99.7% | 106% | 103% |
| COc1ccc(NC(=O)CSc2nc3ccccc3c(=O)n2-c2ccccc2C(F)(F)F)c(OC)c1OC | 102% | 102% | 116% | 78% | 99.4% | 77.3% | 112% | 98.3% | 101% | 102% | 105% | 94.5% | 106% | 89% | 108% | 100% | 94.2% | 94.7% | 100% | 97.5% |
| O=C(CN1CCOCC1)Nc1ccc(-c2nc3ccccc3s2)cc1 | 99.5% | 95% | 100% | 106% | 99.7% | 83.3% | 94.5% | 93.8% | 101% | 115% | 109% | 99.3% | 117% | 96.8% | 111% | 110% | 98.2% | 89.7% | 101% | – |
| CCCOC(=O)C1(O)CCCC1 | 106% | 92.9% | 102% | 109% | 108% | 89.8% | 75% | 105% | 105% | 118% | 123% | 110% | 96.3% | 112% | 103% | 121% | 105% | 88.1% | 103% | – |
| CC(C)CCC[C@@H](C)[C@H]1CC[C@H]2[C@@H]3CC[C@H]4C/C(=N/O)CC[C@]4(C)[C@H]3CC[C@]12C | 107% | 92.1% | 103% | 92.8% | 106% | 101% | 104% | 73.1% | 102% | 108% | 116% | 91.2% | 104% | 98.8% | 102% | 110% | 101% | 109% | – | – |
| CC(C)(C)c1ccc(S(=O)(=O)Oc2ccc3c4c(c(=O)oc3c2)CCCCC4)cc1 | 43% | 56.7% | 85.9% | 85.2% | 43.2% | 3.94% (active) | -14.1% (active) | 59.3% | 60.8% | 37.4% | 77.4% | 38.5% | 44% | 80.2% | 48.1% | 61.1% | 2.71% (active) | 42.7% | 48.9% | 39.4% |
